TEAD-YAP block: TEAD-YAP interaction inhibition | HEK-TIYL cells, TEAD-Gal4/YAP UAS-luciferase luminescence | inhibition, % at 9.12 µM | actives 1.4% (n = 640,000); in the data active = inhibition above about 32%;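 also: 0% = median of test compound wells and 100% = reference inhibitor wells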
MITF inh: inhibitors of human MITF; actives 0.91% (n = 650,000); AID 1259374; O75030; inhibition, % at 2.6 µM; AlphaScreen MITF homodimerization, bead proximity signal; in the data active = inhibition above about 50%;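 also: 0% = vehicle wells with protein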
FBW7 activator: human FBW7 E3 ligase activation, primary screen; normalized activity (activation), % at 26.1 µM; Q969H0; actives 0.13% (n = 650,000); AlphaScreen FBW7–phospho-cyclin E peptide binding, activator screen; AID 1259310; in the data active = normalized activity above about 1.9%;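 also: purified mutant Fbw7 with reduced substrate affinity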
Target sequence (Q969H0 whole entry, looked up): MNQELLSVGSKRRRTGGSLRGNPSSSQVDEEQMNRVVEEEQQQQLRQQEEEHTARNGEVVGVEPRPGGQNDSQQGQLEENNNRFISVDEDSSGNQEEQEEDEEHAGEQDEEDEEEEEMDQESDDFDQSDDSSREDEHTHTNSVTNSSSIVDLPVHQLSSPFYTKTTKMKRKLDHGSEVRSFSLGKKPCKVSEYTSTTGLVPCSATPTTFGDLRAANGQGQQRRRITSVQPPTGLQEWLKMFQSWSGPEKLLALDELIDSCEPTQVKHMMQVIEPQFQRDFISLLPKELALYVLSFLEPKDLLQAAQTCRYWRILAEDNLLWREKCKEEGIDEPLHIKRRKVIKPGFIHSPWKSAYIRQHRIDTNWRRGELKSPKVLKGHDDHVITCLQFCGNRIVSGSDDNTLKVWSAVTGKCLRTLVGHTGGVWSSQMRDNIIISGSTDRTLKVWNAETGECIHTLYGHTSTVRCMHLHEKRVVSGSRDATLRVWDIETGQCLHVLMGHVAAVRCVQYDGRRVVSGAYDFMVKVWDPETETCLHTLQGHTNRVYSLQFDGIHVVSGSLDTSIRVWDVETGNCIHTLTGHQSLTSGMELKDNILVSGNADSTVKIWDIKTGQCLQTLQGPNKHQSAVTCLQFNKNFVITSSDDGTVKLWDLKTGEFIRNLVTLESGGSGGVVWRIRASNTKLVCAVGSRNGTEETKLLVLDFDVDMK
GPR151 ag: activators of human GPR151 | activation, % at 11.2 µM | PathHunter beta-arrestin GPR151 cells, luminescence | actives 1% (n = 650,000) | Q8TDV0; in the data active = activation above about 4.9%;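 also: 0% = median of compound wells and 100% = cells with positive control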
The depositor's hits bear a star; . = no result shown. Sampled rows, rich in hits. Any-hit rate of the full collection: about 3.5%.

SMILES | TEAD-YAP block | MITF inh | FBW7 activator | GPR151 ag
COc1ccc(-c2cc(NCc3cccc(C(F)(F)F)c3)nc(N)n2)cn1 | 46* | 1 | 0 | 4
O=C(Nc1nc2ccccc2[nH]1)c1cccc(I)c1 | -43 | -10 | 0 | 0
COc1ccc(NC(=O)c2c(NC(=O)c3cccs3)sc3c2CCC(C)C3)cc1 (stereo not given) | -3 | -13 | 0 | 0
C/C(=N\NC(=O)c1ccc(-c2ccccc2)cc1)c1ccc(N)cc1 | 0 | 7 | 0 | 1
NC(=O)C1CCN(C(=O)CCCN2C(=O)c3ccccc3C2=O)CC1 | -3 | 7 | 1 | -1
O=C1ON=C(c2ccc(Cl)cc2)/C1=C\c1ccc2c(c1)OCO2 | 2 | 77* | 0 | 0
Cc1cc(/C=C(\C#N)C(=O)OCC(=O)NCc2cccs2)c(C)n1CC(C)C | 49* | 9 | 0 | -2
CC(C)n1cnc2c(NC3CCN(Cc4ccccc4)CC3)nc(N3CCCC3CO)nc21 (stereo not given) | 36* | 10 | 0 | -1
Cc1ccccc1C(=O)N(CC(=O)Nc1sc(C)c(C)c1C(N)=O)C1CCCCC1 | 12 | 7 | 0 | 0
Brc1ccc2ncnc(NCCc3ccccc3)c2c1 | 64* | 9 | 0 | 0
COc1cc(Nc2nc3ccc(C)cc3n3cnnc23)cc(OC)c1OC | 34* | 20 | 0 | 1
COCCNc1ccnc2c(-c3ccc(C(=O)NC4CC4)cc3)cnn12 | 1 | -283 | 0 | 1
CCOc1ccc(-c2nc3cc(N)ccc3o2)cc1 | 76* | -2 | 0 | -6
Cc1cc(Nc2cc(Nc3ccccc3C(N)=O)ccn2)ccc1N1CCOCC1 | 34* | 17 | 0 | 2
N#CCCN(C(=O)CCl)c1ccccc1F | 46* | 13 | 0 | -2
COc1ccc(CCn2c(C)cc(-c3csc(N)n3)c2C)cc1 | 0 | 11 | 0 | 0
CCc1ccc(C2C3=C(Nc4c2c(=O)[nH]c(=O)n4CCOC)c2ccccc2C3=O)cc1 (stereo not given) | 43* | -4 | 0 | -1
Cc1ccc(-c2cnc3ccc(NCc4ccc5c(c4)OCO5)nn23)cc1 | 48* | 8 | 0 | 0
Cc1ccc(/C=C2\SC(N3CCOCC3)=NC2=O)cc1 | -18 | 15 | 0 | -1
CC(Sc1nccn1C)C(=O)NC(c1ccccc1)c1ccccc1 (stereo not given) | -1 | -18 | 0 | 0
O=C(COC(=O)c1ccc[nH]c1=O)Nc1ccc(F)cc1F | -7 | 4 | 0 | 0
O=[N+]([O-])c1cccc(/C=N/Nc2ccccn2)c1O | 78* | 94* | 0 | 4
c1coc(-c2nnc(-c3cc4c(s3)CCCC4)o2)c1 | 54* | -6 | 0 | -8
Clc1ccc(OCCOCCn2ccnc2)cc1Cl | -8 | 43 | 0 | 0
COC(=O)CC[C@H]1CN(Cc2ccc(O)cc2)CC[C@H]1N1CCN(C)CC1 | 7 | 3 | 0 | 0
SMILES | TEAD-YAP block | MITF inh | FBW7 activator | GPR151 ag
O=C(Cn1c(-c2ccccn2)nc2ccccc21)N1CCCCC1 | 2 | 1 | 1 | -3
Cc1nonc1OCCCNc1ccc([N+](=O)[O-])cc1 | 17 | 4 | 1 | -1
CCc1ccccc1-n1c(=O)oc2ccc(Cl)cc2c1=O | 53* | 0 | 0 | 0
Cc1ccn2c(-c3csc(Nc4cccc(O)c4)n3)c(C)nc2c1 | 49* | 4 | 0 | 0
CCOc1cccc2c1OC1(C)CC2NC(=O)N1c1cccc(F)c1 (stereo not given) | 11 | -5 | 4.4* | 3
O=[N+]([O-])c1ccc2c(c1)C1C=CCC1C(c1ccc(S(=O)(=O)N3CCOCC3)cc1)N2 (stereo not given) | 42* | 5 | 0 | 0
O=C(O)c1ccccc1C(=O)Nc1ccc(I)cc1 | -3 | 3 | 0 | -1
c1cncc(Nc2nc(NCc3nc4ccccc4[nH]3)c3ncn(C4CCCCC4)c3n2)c1 | 70* | 2 | 0 | -1
Cc1ccccc1NC(=O)Cn1c(C)cc(=O)c2ccccc21 | 39* | 5 | 0 | 1
Nc1c(C(=O)c2ccc(F)cc2)sc2nc(-c3ccccc3)cc(-c3ccccc3)c12 | 3 | -4 | 0 | 1
O=S1(=O)C=CC(Nc2cccc3ccccc23)C1 (stereo not given) | 33* | -8 | 0 | -1
COc1ccc(S(=O)(=O)NCCSC(C)(C)C)cc1I | -2 | 9 | 0 | -1
COC(=O)c1ccc(-c2nc(N)c3c(=O)oc4ccccc4c3n2)cc1 | 3 | 6 | 0 | 0
Cc1cc(F)ccc1NC(=O)CC(C)S(=O)(=O)c1ccc2c(c1)OCC(=O)N2 (stereo not given) | 8 | 8 | 0 | -2
Cc1ccc(/C=C2/SC(=S)N(CCS(=O)(=O)O)C2=O)o1 | 6 | 56* | -1 | 1
COc1cccc(/C=C(/C#N)c2nc(C3CC3)cs2)c1 | -56 | -1 | 3.5* | -1
CCOC(=O)c1c(-c2ccc(OC)cc2)csc1NC(=O)CCCC(=O)O | 7 | -5 | 0 | 0
CC(=O)OC[C@H]1O[C@H](C/C=N/O[C@@H](C)c2cn([C@H](CO)Cc3ccccc3)nn2)C=C[C@@H]1OC(C)=O | . | 15 | 0 | 1
CCOc1ccc(-c2[nH]nc3c2C(c2ccccc2F)C(C#N)=C(N)O3)cc1OC (stereo not given) | 11 | -8 | 0 | 1
CN(C)c1ccc(/C=C2\N=C(c3ccccc3F)N(c3ccc(Br)cc3)C2=O)cc1 | -5 | 0 | 0 | -1
O=C(Nc1ccc(-c2nc3ncccc3o2)cc1)c1cccc(Cl)c1Cl | -52 | 0 | 0 | -1
CCOC(=O)c1c(NC(=O)CSc2nnc(CNC(=O)c3ccc([N+](=O)[O-])cc3)n2Cc2ccccc2)sc2c1CCCCC2 | -1 | 10 | 0 | -1
CC(=O)Nc1ccc(Nc2nc(-c3ccc(C(=O)N4CCN(C)CC4)cc3)nc3c2ncn3-c2ccsc2)cc1 | 36* | 2 | 0 | 1
O=C(CSc1nc2ccc(NC(=O)c3ccccc3)cc2s1)NCc1ccccc1 | -18 | 18 | 0 | 2
O=C(Nc1ccc([N+](=O)[O-])cc1)c1cccc(S(=O)(=O)Nc2cccc(F)c2)c1 | 33* | -11 | 0 | 0
SMILES | TEAD-YAP block | MITF inh | FBW7 activator | GPR151 ag
CCc1ccc(OCC(=O)Nc2nccs2)cc1 | 86* | 8 | 0 | -3
CCOC(=O)C(C)Oc1ccc2cc(-c3ccccc3)c(=O)oc2c1 (stereo not given) | 18 | -4 | 2.3* | -4
O=C1CCCN1CCCNc1nc(Nc2nccc3ccccc23)nc2c1ncn2-c1ccsc1 | 59* | -1 | 0 | 2
CN(C)S(=O)(=O)c1ccc(C(=O)Nc2ccc(Cc3ccncc3)cc2)cc1 | 22 | -5 | 0 | 1
COc1ccc(C(=O)N2CCN(Cc3c[nH]c4ccccc34)CC2)cc1OC | 9 | 17 | 0 | 1
Cc1ccc2c(c1)C(c1ccccc1)N(C(=O)c1cccs1)CC(=O)N2 (stereo not given) | -15 | -4 | 0 | 0
Cc1nn(C)c(C)c1-c1cccc(C(N)=O)c1 | 0 | -5 | 0 | 0
NC(=O)C1CCN(C2=CC(=O)OC23CCCCC3)CC1 | 15 | 3 | 0 | 4

Screens (PubChem)
